Laboratory results from PubChem BioAssay (NCI).
Where “and” joins values, the source holds several entries; their conditions need not be identical. Identical values can stand only once. About 83,000 compounds went through this panel and 20% of them were active in at least one assay; those are over-represented in the sample as a whole.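 How to read the values: 0–100, growth inhibition (40 = 60% inhibited); 0, no net growth; -100 to 0, cell death (-40 = 40% of starting cells died; -100 = all dead).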 Calls of active or inactive are those of the source. The calls were made as follows: active = growth percent below 10; inactive = the rest.

Test system: MDA-MB-468 breast
Assay: NCI-60 one-dose screen, 48 h (100 = growth as untreated, 0 = no growth, -100 = all killed)
Settings: 10 µM unless noted

Q: With Clc1ccc2[nH]cc(-c3nc(-c4c[nH]c5ncccc45)cs3)c2c1 as the compound, how does the growth read?
A: 45.2% (inactive)

Q: For O=C(c1ccccc1)C(Cl)C(Cl)c1ccccc1 (stereo unspecified), which growth is on record?
A: 17.6% (inactive)

Q: Which growth does the source give for C/C=C1\SC(=S)NC1=O here?
A: 114% (inactive)

Q: Which growth does the source give for CC(CCC(=O)O)[C@H]1CCC2C3C(=O)C[C@@H]4CC(=O)CC[C@]4(C)C3CC(=O)[C@@]21C (stereo partly specified) here?
A: 112% (inactive)

Q: COc1cc(NC(C)CN(CC(C)C)C(C)C)c2ncccc2c1 (stereo unspecified) was tested. Which growth did it give?
A: -15.4% (active)

Q: For CCN(CC)CCN1C(=O)c2c(c(C)c3c(oc4ccc(O)cc43)c2C)C1=O, which growth is on record?
A: 47.5% (inactive)

Q: With c1ccc2c(CC3=NCCN3)cccc2c1 as the compound, how does the growth read?
A: 92.3% (inactive) and 101% (inactive)

Q: CCOC(=O)Nc1ccc(C(=O)/C=C/c2ccccc2)cc1 was tested. Which growth did it give?
A: 94% (inactive)

Q: How did the growth turn out when Cn1cc(-c2cc3ncnc(Nc4ccc(CC(=O)Nc5cc(C(C)(C)C)nn5C)cc4)c3s2)cn1 was run?
A: 33.8% (inactive)

Q: How did the growth turn out when COc1cc2nc(NC3CCC3)nc(NC3CCN(C(C)C)CC3)c2cc1OC was run?
A: 16.5% (inactive)

Q: How did the growth turn out when N#CCCOc1ccccc1 was run?
A: 114% (inactive)

Q: For COc1ccc(-n2c(=O)c3ccccc3n(Cc3ccc(C(=O)NO)cc3)c2=O)cc1, which growth is on record?
A: 3.21% (active)

Q: With O=C(O)C1(Cc2cccc(Nc3nccs3)n2)CCC(Oc2cccc(Cl)c2F)CC1 (stereo unspecified) as the compound, how does the growth read?
A: 33.4% (inactive)

Q: Which growth does the source give for COc1cc(/C=C\c2cc(OC)c(OC)c(OC)c2)cc(N)c1OC here?
A: 58.4% (inactive)

Q: Which growth does the source give for CC1(C)CC(=O)c2c(nn(-c3ccc(Br)cc3)c2-c2cn(-c3ccccc3)nc2-c2cccnc2)C1 here?
A: 107% (inactive)

Q: Which growth does the source give for COc1ccc(C2CC(c3ccc(Nc4nc(NCCO)nc(N5CCOCC5)n4)cc3)=Nc3c(N)nc(N)nc3N2)cc1 (stereo unspecified) here?
A: 90.3% (inactive)
